Results on 8 molecules are retold here after PubChem BioAssay (NCI).

Assay in all cases: NCI-60 one-dose screen, 48 h (100 = growth as untreated, 0 = no growth, -100 = all killed)
The subject of one test is HT29 colon. As to conditions: 10 µM unless noted.
Another test deals with SNB-75 CNS. As to conditions: 10 µM unless noted.
In another test the test system is SNB-19 CNS. Conditions: 10 µM unless noted.
For the next test, the system named is U251 CNS. As to conditions: 10 µM unless noted.
The test system of the next test is PC-3 prostate. As to conditions: 10 µM unless noted.
For a further test, the system named is SK-MEL-5 melanoma. Conditions: 10 µM unless noted.
The subject of a further test is UACC-62 melanoma. Conditions: 10 µM unless noted.
A further test relates to LOX IMVI melanoma. Conditions: 10 µM unless noted.
Another test has as its system SK-MEL-28 melanoma. As to conditions: 10 µM.
Another test concerns SK-MEL-2 melanoma. As to conditions: 10 µM unless noted.
For another test, the system named is SN12C renal. Conditions: 10 µM unless noted.
The next test deals with TK-10 renal. Conditions: 10 µM unless noted.
Another test deals with ACHN renal. As to conditions: 10 µM unless noted.
In the next test the test system is CAKI-1 renal. As to conditions: 10 µM unless noted.
The test system of the next test is A498 renal. As to conditions: 10 µM unless noted.
A further test deals with CCRF-CEM leukemia. Conditions: 10 µM unless noted.
A further test concerns MOLT-4 leukemia. As to conditions: 10 µM unless noted.
For a further test, the system named is SR leukemia. As to conditions: 10 µM unless noted.
Another test has as its system EKVX NSCLC. Conditions: 10 µM unless noted.
The next test concerns UO-31 renal. Conditions: 10 µM unless noted.

Compounds without any hit were thinned out: in the full panel of roughly 83,000, 20% have a hit.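 In brief: 96-well plates, 48 h treatment, single concentration, percent growth endpoint.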 A number with no mark means an inactive call. Active and inactive are the calls of the source. Rule for the calls: active = growth percent below 10; inactive = the rest.

As to `NNC(=O)CNC(=O)Nc1n[nH]c(=S)s1`, the growth in the test with HT29 colon was 95.9%; in the test on SNB-75 CNS it was 92.1%; in the test with SNB-19 CNS it was 106%; in the test with U251 CNS, 105%; in the test with PC-3 prostate, 95.9%; with SK-MEL-5 melanoma, 105%. In addition, the growth in the test with UACC-62 melanoma is 104%; in the test on LOX IMVI melanoma it was 98.1%; with SK-MEL-28 melanoma, 106%; in the test with SK-MEL-2 melanoma, 97.7%; in the test with SN12C renal, 98.1%; with TK-10 renal, 107%. Besides, the growth with ACHN renal was 94.4%; in the test on CAKI-1 renal, 98.3%; in the test on A498 renal, 98.3%; with CCRF-CEM leukemia it was 93%; with MOLT-4 leukemia, 89.5%; in the test on SR leukemia, 83.3%.

For `C=C(C)CCC(C)N1CCC(N2CCC(C(=O)NCCc3ccccc3)CC2)CC1` (stereo not drawn), the growth in the test with HT29 colon is 39.3%; in the test with SNB-75 CNS, 105%; with SNB-19 CNS it was 102%; in the test with U251 CNS, 77.4%; with PC-3 prostate, 59.7%; with SK-MEL-5 melanoma, 10.9%. The growth in the test with UACC-62 melanoma is 68.9%; in the test with LOX IMVI melanoma, 63.1%; in the test on SK-MEL-28 melanoma it was 90%; in the test on SK-MEL-2 melanoma, 99.3%; in the test on SN12C renal, 57.5%; in the test with TK-10 renal it was 114%. Further, the growth in the test with ACHN renal was 72.1%; in the test on CAKI-1 renal it was 89.1%; in the test on A498 renal, 72%; with CCRF-CEM leukemia it was 45.5%; in the test on MOLT-4 leukemia, 42.9%.

With `COC(=O)c1c2c(c(C)[n+]([O-])c1C)C(=O)C(NCc1ccc(Br)cc1)=CC2=O`, the growth in the test with HT29 colon is 9.96% (active); in the test on SNB-75 CNS, 84.5%; in the test on SNB-19 CNS, 19%; in the test with U251 CNS, 9.45% (active); with PC-3 prostate, 27.6%; in the test on SK-MEL-5 melanoma, -93.1% (active). Besides, the growth with UACC-62 melanoma is -16.2% (active); with SK-MEL-28 melanoma it was 65.3%; in the test on SK-MEL-2 melanoma it was 47.1%; in the test on EKVX NSCLC it was 31.8%; with SN12C renal, 4.82% (active); in the test with UO-31 renal it was 60.9%. The growth is 84.4% in the test on TK-10 renal; 32.6% with ACHN renal; 46.4% in the test on CAKI-1 renal; 34.3% in the test with CCRF-CEM leukemia; 35% with MOLT-4 leukemia; 30.2% in the test on SR leukemia.

As to `COc1cc(C2C3=C(COC3=O)N(CCO)c3cc4c(cc32)OCCO4)cc(OC)c1O` (stereo not drawn), the growth in the test with HT29 colon was 3.06% (active); in the test on SNB-75 CNS, -17.9% (active); in the test with SNB-19 CNS, 26.8%; in the test with U251 CNS it was 19.7%; in the test with PC-3 prostate, 27.2%; in the test on SK-MEL-5 melanoma it was 12.9%. In addition, the growth with UACC-62 melanoma is 33.5%; with LOX IMVI melanoma, 33%; with SK-MEL-2 melanoma, 76.5%; in the test with EKVX NSCLC it was 41%; in the test on SN12C renal, 39.8%; in the test on UO-31 renal, 60.3%. For the same molecule, the growth is 47.4% in the test with TK-10 renal; 37.2% in the test with ACHN renal; 39.8% in the test on CAKI-1 renal; 25.5% with A498 renal; 15.5% in the test on CCRF-CEM leukemia; 29.7% in the test with MOLT-4 leukemia. Further, the growth with SR leukemia was 23%.

As to `COc1ccc(/C=C/C(=O)c2c(C)nc3ccccc3c2/C=C/c2ccccc2)cc1O`, the growth in the test with HT29 colon is 71.6%; with SNB-75 CNS, 24.9%; in the test on SNB-19 CNS, 67.3%; in the test with U251 CNS it was 49%; in the test with PC-3 prostate it was 58.4%; in the test with SK-MEL-5 melanoma, 59.3%. Also, the growth is 48.6% with UACC-62 melanoma; 75.2% with SK-MEL-28 melanoma; 66.8% with SK-MEL-2 melanoma; 90.3% in the test on EKVX NSCLC; 62.2% in the test on SN12C renal; 53.3% with UO-31 renal. In addition, the growth with ACHN renal was 62.2%; in the test with CAKI-1 renal it was 52.6%; in the test with A498 renal it was 106%; in the test with CCRF-CEM leukemia it was 32.2%; in the test with MOLT-4 leukemia, 29.9%.

As to `COc1ccc(/C=C2\CCC/C(=C\c3ccc(OC)c(OC)c3)C2=O)cc1OC`, the growth in the test on HT29 colon is 1.7% (active); in the test on SNB-75 CNS, 0.689% (active); with SNB-19 CNS it was 37.8%; with U251 CNS, 12.3%; with PC-3 prostate, 40.8%; with SK-MEL-5 melanoma, 5.95% (active). For the same molecule, the growth was -2.18% (active) in the test on UACC-62 melanoma; -35% (active) in the test on LOX IMVI melanoma; 86.4% in the test with SK-MEL-2 melanoma; 25.9% in the test with EKVX NSCLC; 8.6% (active) with SN12C renal; 19.3% in the test with UO-31 renal. The growth in the test with TK-10 renal is 7.6% (active); with ACHN renal it was 8.29% (active); with CAKI-1 renal, 3.35% (active); with A498 renal, 35.5%; in the test with CCRF-CEM leukemia, 5.72% (active); with MOLT-4 leukemia, 6.9% (active).

As to `O=c1cc(NC2CCN(CCCc3ccccc3)CC2)c2cc(Cl)ccc2o1`, the growth with HT29 colon is -12.9% (active); in the test on SNB-75 CNS, -5.24% (active); with SNB-19 CNS, 25.6%; with U251 CNS it was -24.7% (active); in the test on PC-3 prostate, 0% (active); with SK-MEL-5 melanoma, -54.6% (active). In addition, the growth was 9.81% (active) in the test with UACC-62 melanoma; -1.07% (active) with LOX IMVI melanoma; 8.62% (active) in the test with SK-MEL-28 melanoma; -44% (active) in the test on SK-MEL-2 melanoma; 6.09% (active) in the test on SN12C renal; -13.9% (active) with TK-10 renal. Besides, the growth with ACHN renal is 10.3%; in the test on CAKI-1 renal, -10.6% (active); in the test with A498 renal, -19% (active); with CCRF-CEM leukemia, 3.59% (active); with MOLT-4 leukemia, 1.27% (active); in the test with SR leukemia it was -11.4% (active).

For `Cc1nc(Nc2cn[nH]c2C(=O)Nc2ccc(CN3CCN(C)CC3)cc2)c2ccsc2n1`, the growth with HT29 colon is 66.1%; with SNB-75 CNS it was 37.7%; in the test on SNB-19 CNS, 107%; in the test with U251 CNS, 92.8%; with PC-3 prostate, 69.8%; in the test on SK-MEL-5 melanoma, 90.3%. Also, the growth was 93.9% with UACC-62 melanoma; 107% in the test on SK-MEL-28 melanoma; 111% in the test with SK-MEL-2 melanoma; 75.4% in the test on SN12C renal; 59.6% in the test with UO-31 renal; 114% with TK-10 renal. In addition, the growth in the test with ACHN renal was 92.8%; in the test on CAKI-1 renal it was 61.5%; in the test with A498 renal, 66.7%; with CCRF-CEM leukemia, 40.5%; in the test with MOLT-4 leukemia, 45.8%; in the test on SR leukemia it was 5.46% (active).
